Results reported in the supplement of paper PMC12645437, “Orthogonal IMiD-Degron Pairs Induce Selective Protein Degradation in Cells” (ACS Chemical Biology, 2025).
The full ranking holds about 8,300 sequences; the median of “log2 fold change of degron read counts, EGFP-low vs EGFP+ sorted cells (limma voom), compound-induced degradation” is about -1.1, and the highest 2% start at about 3.2. Many of the other results were omitted from the sample, so the highest values are more common in it than they were.

T1: CRBN, Q96SW2
T1 chain: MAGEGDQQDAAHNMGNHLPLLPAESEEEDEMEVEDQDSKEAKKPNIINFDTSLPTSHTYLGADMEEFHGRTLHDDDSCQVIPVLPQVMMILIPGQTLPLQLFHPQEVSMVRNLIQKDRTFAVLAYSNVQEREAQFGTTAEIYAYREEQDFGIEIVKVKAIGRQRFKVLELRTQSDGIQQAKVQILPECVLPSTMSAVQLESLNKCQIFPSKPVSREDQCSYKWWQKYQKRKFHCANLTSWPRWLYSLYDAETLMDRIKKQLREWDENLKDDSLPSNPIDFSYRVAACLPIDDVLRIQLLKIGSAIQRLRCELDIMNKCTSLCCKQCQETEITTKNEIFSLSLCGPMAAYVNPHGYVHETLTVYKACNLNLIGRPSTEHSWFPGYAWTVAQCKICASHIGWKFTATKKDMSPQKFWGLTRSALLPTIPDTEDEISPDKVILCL

B1: 46F_47H_49N_50Q_52G_53A_54R_55F_67L_, Q9UKT9 (peptide)
chain: FHCNQCGARFTQKGNLLRHIKL
B2: 46F_47V_49N_50Q_52G_53H_54T_55F_67L_, Q9UKT9 (peptide)
chain: FVCNQCGHTFTQKGNLLRHIKL
B3: 46L_47E_49P_50I_52G_53F_54D_55C_67L_, Q9UKT9 (peptide)
chain: LECPICGFDCTQKGNLLRHIKL
B4: 46L_47Y_49N_50Q_52G_53F_54Y_55C_67L_, Q9UKT9 (peptide)
chain: LYCNQCGFYCTQKGNLLRHIKL
B5: 46F_47I_49P_50I_52G_53A_54V_55F_67L_, Q9UKT9 (peptide)
chain: FICPICGAVFTQKGNLLRHIKL
B6: 46F_47V_49P_50I_52G_53A_54V_55F_67L_, Q9UKT9 (peptide)
chain: FVCPICGAVFTQKGNLLRHIKL
B7: 46F_47E_49P_50I_52G_53A_54V_55F_67L_, Q9UKT9 (peptide)
chain: FECPICGAVFTQKGNLLRHIKL
B8: 46F_47G_49P_50I_52G_53A_54V_55F_67L_, Q9UKT9 (peptide)
chain: FGCPICGAVFTQKGNLLRHIKL
B9: 46F_47T_49P_50I_52G_53A_54V_55F_67L_, Q9UKT9 (peptide)
chain: FTCPICGAVFTQKGNLLRHIKL
B10: 46F_47R_49P_50I_52G_53A_54V_55F_67L_, Q9UKT9 (peptide)
chain: FRCPICGAVFTQKGNLLRHIKL
B11: 46F_47S_49P_50I_52G_53A_54V_55F_67L_, Q9UKT9 (peptide)
chain: FSCPICGAVFTQKGNLLRHIKL
B12: 46F_47Q_49P_50I_52G_53A_54V_55F_67L_, Q9UKT9 (peptide)
chain: FQCPICGAVFTQKGNLLRHIKL
B13: 46F_47A_49P_50I_52G_53A_54V_55F_67L_, Q9UKT9 (peptide)
chain: FACPICGAVFTQKGNLLRHIKL
B14: 46F_47R_49E_50I_52G_53R_54H_55F_67L_, Q9UKT9 (peptide)
chain: FRCEICGRHFTQKGNLLRHIKL
B15: 46F_47L_49E_50V_52G_53A_54Y_55F_67L_, Q9UKT9 (peptide)
chain: FLCEVCGAYFTQKGNLLRHIKL
B16: 46F_47N_49N_50Q_52G_53R_54W_55F_67L_, Q9UKT9 (peptide)
chain: FNCNQCGRWFTQKGNLLRHIKL
B17: 46L_47L_49N_50Q_52G_53F_54P_55C_67L_, Q9UKT9 (peptide)
chain: LLCNQCGFPCTQKGNLLRHIKL
B18: 46F_47N_49E_50V_52G_53A_54M_55F_67L_, Q9UKT9 (peptide)
chain: FNCEVCGAMFTQKGNLLRHIKL
B19: 46F_47G_49E_50V_52G_53A_54M_55F_67L_, Q9UKT9 (peptide)
chain: FGCEVCGAMFTQKGNLLRHIKL
B20: 46F_47D_49E_50V_52G_53A_54M_55F_67L_, Q9UKT9 (peptide)
chain: FDCEVCGAMFTQKGNLLRHIKL
B21: 46F_47H_49E_50V_52G_53A_54M_55F_67L_, Q9UKT9 (peptide)
chain: FHCEVCGAMFTQKGNLLRHIKL
B22: 46F_47K_49E_50V_52G_53A_54M_55F_67L_, Q9UKT9 (peptide)
chain: FKCEVCGAMFTQKGNLLRHIKL
B23: 46F_47Q_49E_50V_52G_53A_54M_55F_67L_, Q9UKT9 (peptide)
chain: FQCEVCGAMFTQKGNLLRHIKL
B24: 46F_47V_49E_50V_52G_53A_54M_55F_67L_, Q9UKT9 (peptide)
chain: FVCEVCGAMFTQKGNLLRHIKL
B25: 46F_47E_49E_50V_52G_53A_54M_55F_67L_, Q9UKT9 (peptide)
chain: FECEVCGAMFTQKGNLLRHIKL
B26: 46F_47S_49E_50V_52G_53A_54M_55F_67L_, Q9UKT9 (peptide)
chain: FSCEVCGAMFTQKGNLLRHIKL
B27: 46F_47A_49E_50V_52G_53A_54M_55F_67L_, Q9UKT9 (peptide)
chain: FACEVCGAMFTQKGNLLRHIKL
B28: 46F_47F_49E_50V_52G_53A_54M_55F_67L_, Q9UKT9 (peptide)
chain: FFCEVCGAMFTQKGNLLRHIKL
B29: 46F_47Y_49E_50V_52G_53A_54M_55F_67L_, Q9UKT9 (peptide)
chain: FYCEVCGAMFTQKGNLLRHIKL

Biological target: T1, CRBN, Q96SW2
Assay: log2 fold change of degron read counts, EGFP-low vs EGFP+ sorted cells (limma voom), compound-induced degradation; higher = more compound-induced degradation of the degron-EGFP fusion; degrons are variants of IKZF1/3 zinc finger 2; compound dose not given here
Conditions: Jurkat, 18 h
[1] = compound: compound 19 (5-tert-butyl-thalidomide)
[2] = compound: compound 22 (5-morpholino-thalidomide)
[3] = compound: compound 33 (diphenyl IMiD analogue)
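Further: pooled lentiviral library of zinc finger degron-EGFP fusions in mCherry-positive Jurkat cells, FACS-sorted after compound exposure, with degron abundance counted by next-generation sequencing.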

Sequence | log2 fold change of degron read counts [1] | log2 fold change of degron read counts [2] | log2 fold change of degron read counts [3] | log2 fold change of degron read counts (compound: thalidomide)
B1 | -1.49 | -1.78 | -1.81 | -2.18
B2 | -3.49 | -3.28 | -3.04 | -3.41
B3 | -2.52 | -2.45 | -1.18 | -0.86
B4 | -0.857 | -0.989 | -0.803 | -0.772
B5 | -0.717 | 0.836 | 1.86 | 1.85
B6 | -0.253 | 1.32 | 2.04 | 2.17
B7 | 0.283 | -0.0372 | 2.77 | 3.33
B8 | 3.56 | 2.54 | 2.82 | 1.23
B9 | 0.104 | 2.31 | 2.43 | 2.95
B10 | -1.19 | -0.551 | 1.51 | 1.37
B11 | 2.16 | 1.75 | 2.72 | 1.48
B12 | 0.109 | 3.16 | 2.7 | 3.67
B13 | 2.91 | 1.96 | 1.75 | 1.06
B14 | -2.34 | -2.75 | -1.24 | -1.05
B15 | -0.235 | -1.51 | 0.35 | 0.301
B16 | -2.05 | -2.2 | -1.98 | -1.8
B17 | -1.89 | -1.87 | -1.69 | -1.84
B18 | 0.96 | -0.745 | -0.544 | -0.743
B19 | 3.32 | 2.09 | 1.16 | -0.148
B20 | -0.122 | -0.858 | 0.0809 | 0.0891
B21 | 1.44 | 1.27 | 0.505 | -0.808
B22 | -1.98 | -3.85 | -3.74 | -1.96
B23 | -0.365 | 2.11 | 2.44 | 3.52
B24 | -0.335 | 1.3 | 1.8 | 2.05
B25 | -1.4 | -1.93 | 0.328 | 1.08
B26 | 2.43 | 1.36 | 1.15 | 0.408
B27 | 3.25 | 1.34 | 0.261 | -0.323
B28 | 3.14 | 3.15 | 2 | 0.314
B29 | 3.32 | 3.43 | 2.43 | 0.383
